For the experiment, the target named is Alpha-bungarotoxin (Bungarus multicinctus) (UniProt P60615). Kind of experiment: compounds binding labelled alpha-BTX control protein – biochemical, small-molecule microarray, Alexa647 label, 635/667 nm fluorescence, artefact control for SMM control protein annotation, profiling panel (AID 1117). To be noted: alpha-BTX-A647 binding fluorescence, higher = more signal.
Sequence of Alpha-bungarotoxin (Bungarus multicinctus) (P60615 whole entry, looked up): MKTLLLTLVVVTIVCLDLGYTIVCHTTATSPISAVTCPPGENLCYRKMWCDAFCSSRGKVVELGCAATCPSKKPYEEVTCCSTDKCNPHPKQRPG
As for `CCOC(=O)[C@H](Cc1ccccc1)NC(=O)CCC1CC(OC(=O)NCCc2ccc(F)cc2)CC2(CCCC(COC(=O)NCc3cccc(C(F)(F)F)c3)O2)O1` (stereo partly specified), the composite z-score came to 1.04.

In the case of `C[C@H]1CC[C@@H](C(=O)O)N[C@@H]1c1ccc(C#Cc2ccccc2)cc1`, the composite z-score came out at 0.966.

Turning to `C[C@H]1CC[C@H]2C(=O)OC(COc3ccc(C(C)(C)C)cc3)CN2[C@@H]1c1ccc(Br)cc1` (stereo partly specified), the composite z-score was found to be 0.319.

`OC[C@H]1O[C@H](C#Cc2ccccc2)C=C[C@@H]1O`: the composite z-score was 0.42.

In the case of `CC(C)(C)N1C(=O)[C@H]2[C@H]3[C@H](O)[C@H](O)CC(=NOC[C@@H](O)COCc4ccco4)[C@@H]3CC[C@H]2C1=O`, the composite z-score is 1.65.

Regarding `COC(=O)[C@H](C)NC(=O)CCC1CC(OC(=O)NCc2ccc3c(c2)OCO3)CC2(CCCC(COC(=O)NCc3ccccc3)O2)O1` (stereo partly specified), the composite z-score was found to be 0.159.

Consider `O=C1[C@H]2[C@H]3[C@H](O)[C@H](O)CC(=NOC[C@@H](O)COCc4ccco4)[C@@H]3CC[C@H]2C(=O)N1Cc1ccccc1`, for which the composite z-score is 0.238.

In the case of `COc1ccc(COC(=O)NN=C2C[C@@H](O)[C@@H](O)[C@@H]3[C@@H]4C(=O)N(C5CCCCC5)C(=O)[C@@H]4CC[C@@H]23)cc1`, the composite z-score came out at 0.229.

In turn, `CC(=O)OC[C@H]1O[C@@H](ON=C(C)CCN2CCCCc3nc(C)c(C)cc32)[C@H](OC(C)=O)[C@@H](OC(C)=O)[C@@H]1OC(C)=O` gave a composite z-score of -0.546.

`CCOC(=O)[C@H](CC(C)C)NC(=O)CCC1CC(OC(=O)NCc2ccc3c(c2)OCO3)CC2(CCCC(COC(=O)NCCOC)O2)O1` (stereo partly specified) returned a composite z-score of 1.05.

Regarding `CO[C@H]1COC(=O)[C@H](C)COC(=O)[C@@H](OCc2ccccc2)C=C[C@@H]1C`, the composite z-score was -0.281.

Turning to `CCOC(=O)[C@H](Cc1ccccc1)NC(=O)CCC1CC(OC(=O)NCc2cccc3ccccc23)CC2(CCCC(COC(=O)NCCOc3ccccc3)O2)O1` (stereo partly specified), the composite z-score was 0.594.

For the molecule `CCc1cc2c(nc1CC)CCN(CCC(C)=NOC[C@@H](C)[C@H](OCc1ccccc1)C(C)C)C2`, the composite z-score was -0.86.

In turn, `O=C1CCCC=C1C(O)C1CCCCC1` (stereo unspecified) had a composite z-score of -0.268.

Molecule `CC(C)=CCCC(C)=CCON=C1C[C@@H](O)[C@@H](O)[C@@H]2[C@@H]3C(=O)N(Cc4ccc5c(c4)OCO5)C(=O)[C@@H]3CC[C@@H]12` registered a composite z-score of 0.59.

`CC(C)=CCCC(C)=CCON=C1[C@H]2CCn3c(=O)n(-c4ccccc4)c(=O)n3[C@H]2[C@H](O)[C@@H]2O[C@H]12` came in with a composite z-score of 0.514.

`C=CCOCC1CN2[C@@H](CC[C@@H](C)[C@@H]2c2ccc(Br)cc2)C(=O)O1` (stereo partly specified): the composite z-score turned out to be 0.101.

Take `CCCC[C@H]1CN2[C@@H](CC[C@@H](C)[C@@H]2c2ccc(Br)cc2)C(=O)O1`: the composite z-score came out at 0.678.

In the case of `CC(C)CON=C1[C@H]2CCn3c(=O)n(C)c(=O)n3[C@H]2[C@H](O)[C@@H]2O[C@H]12`, the composite z-score was determined as 0.255.

`O=C1C=C[C@@H](O)[C@@H]2[C@@H]3C(=O)N(c4cccc(Oc5ccccc5)c4)C(=O)[C@@H]3CC[C@@H]12` came in with a composite z-score of 0.0671.

As to `Cc1cc(C)c(-c2cc([C@H](C)ON=C[C@@H](C)[C@H](OCc3ccccc3)C(C)C)on2)c(C)c1`, the composite z-score turned out to be 0.108.

On to `C[C@@H]1C=CCC(=O)OC[C@H](C)C(=O)N[C@@H](Cc2ccccc2)C(=O)OC1`, for which the composite z-score is -0.0092.

Molecule `CCOC(=O)NN=C1C[C@@H](O)[C@@H](O)[C@@H]2[C@@H]3C(=O)N(C[C@@H]4CCCO4)C(=O)[C@@H]3CC[C@H]12` returned a composite z-score of -0.213.

The molecule `COc1ccc(-c2cnnc(CCCn3ccnc3-c3ccccc3)n2)cc1` displayed a composite z-score of 0.587.

The molecule `CCOC(=O)[C@H](Cc1ccccc1)NC(=O)CCC1CC(OC(=O)NCc2ccc3c(c2)OCO3)CC2(CCCC(COC(=O)NCCc3ccc(Cl)cc3)O2)O1` (stereo partly specified) showed a composite z-score of 0.337.

Consider `CCO[C@H](c1cc(OC)cc([N+](=O)[O-])c1OC)[C@H](C)[C@@H](OC)[C@H](C)C=CCC(=O)OC`, for which the composite z-score worked out at 0.696.

Molecule `CCN(CC)CC(O)CN1CCCCc2nc(C)c(C)cc21` (stereo unspecified) showed a composite z-score of 0.695.

Regarding `O=C1CCCC=C1C(O)c1ccc([N+](=O)[O-])cc1` (stereo unspecified), the composite z-score was -0.237.

The molecule `CCOC(=O)[C@H](Cc1ccccc1)NC(=O)CCC1CC(OC(=O)NCCc2ccc(F)cc2)CC2(CCCC(COC(=O)NCCOc3ccccc3)O2)O1` (stereo partly specified) gave a composite z-score of 0.472.

On to `COC(=O)[C@H](Cc1ccccc1)NC(=O)[C@@H](C)CO`, for which the composite z-score came out at 0.0296.

For `CCOC(=O)CCN1C(=O)[C@H]2[C@H]3[C@H](O)[C@H](O)CC(=NOCC=C(C)CCC=C(C)C)[C@H]3CC[C@H]2C1=O`, the composite z-score turned out to be 0.271.

`O=C1[C@H]2[C@H]3[C@H](O)[C@H](O)CC(=NO[C@@H]4O[C@H](CO)[C@@H](O)[C@H](O)[C@H]4O)[C@H]3CC[C@H]2C(=O)N1c1ccc(F)cc1F`: the composite z-score was found to be 0.184.

`O=C1[C@H]2[C@H]3[C@H](O)[C@H](O)CC(=NOCc4ccccc4)[C@@H]3CC[C@H]2C(=O)N1c1cccc(Oc2ccccc2)c1` showed a composite z-score of 0.626.

In turn, `O=C1C2=CC[C@H]3C(=O)N(C[C@@H]4CCCO4)C(=O)[C@H]3[C@H]2[C@H](O)[C@@H]2O[C@H]12` showed a composite z-score of 0.395.

With `CCOC(=O)[C@H](CC(C)C)NC(=O)CCC1CC(OC(=O)NCc2ccc3c(c2)OCO3)CC2(CCCC(COC(=O)NCc3ccccc3)O2)O1` (stereo partly specified), the composite z-score stood at 0.461.

As for `CON=C(C)CCN1CCCc2nc(C)c(C)cc21`, the composite z-score turned out to be 0.0599.

The values above are taken from PubChem BioAssay.
